From PubChem BioAssay (NCATS)
Records with an inconclusive call do not appear. Where a call stands in place of a potency, no number is given. Calls of active or inactive are those of the source. The call rests on the fitted dose curve; in most records, active means well fitted inhibition curve with a large enough effect; inconclusive means small, poorly fitted or top-dose-only effect; inactive means flat fitted curve, though single readings scatter.

Columns and labels:
Assay in all cases: qHTS profiling for inhibitors of Plasmodium falciparum proliferation (AID 504749); further: nearly all actives have a fitted effect of over 60% in size
Conditions in all cases: P. falciparum in erythrocytes, SYBR Green DNA, 72 h; series mostly up to 28.7 µM
DFO2036 = tested on: DFO2036
In short: (§1)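 P. falciparum-infected erythrocytes (0.3% parasitemia, 2.5% hematocrit) incubated with compound 72 h at 37 C, 5% CO2. Parasite DNA detected by SYBR Green after lysis, overnight at room temperature; normalised to 0.29 uM artemisinin and DMSO.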

DIV14 = tested on: DIV14
In short: as §1

DIV17 = tested on: DIV17
In short: as §1

DIV30 = tested on: DIV30
In short: as §1

Dd2 = tested on: Dd2
In short: as §1

ECU = tested on: ECU
In short: as §1

FAB9 = tested on: FAB9
In short: as §1

GB4 = tested on: GB4
In short: as §1

HB3 = tested on: HB3
In short: as §1

ICS = tested on: ICS
In short: as §1

JCK = tested on: JCK
In short: as §1

N140 = tested on: N140
In short: as §1

P93_24 = tested on: P93_24
In short: as §1

P94_40 = tested on: P94_40
In short: as §1

PAD = tested on: PAD
In short: as §1

PC15 = tested on: PC15
In short: as §1

PC26 = tested on: PC26
In short: as §1

PC49 = tested on: PC49
In short: as §1

SC27B = tested on: SC27B
In short: as §1

CP335 = tested on: CP335
In short: as §1
Potency means the concentration at half of the fitted maximal effect.

| SMILES | Potency (DFO2036) | Potency (DIV14) | Potency (DIV17) | Potency (DIV30) | Potency (Dd2) | Potency (ECU) | Potency (FAB9) | Potency (GB4) | Potency (HB3) | Potency (ICS) | Potency (JCK) | Potency (N140) | Potency (P93_24) | Potency (P94_40) | Potency (PAD) | Potency (PC15) | Potency (PC26) | Potency (PC49) | Potency (SC27B) | Potency (CP335) |
| --- | --- | --- | --- | --- | --- | --- | --- | --- | --- | --- | --- | --- | --- | --- | --- | --- | --- | --- | --- | --- |
| CCCCCCCCCCCCCCCCCCOCC(O)CO (stereo not drawn) | inactive | inactive | inactive | inactive | inactive | inactive | inactive | inactive | inactive | inactive | inactive | inactive | inactive | inactive | inactive | inactive | inactive | inactive | inactive |  |
| CN1CCN(C2Cc3ccccc3Sc3ccc(Cl)cc32)CC1 (stereo not drawn) | inactive |  |  |  |  |  | inactive |  | inactive | 12.6 µM (active) | inactive | inactive |  | inactive |  | inactive |  |  |  |  |
| NC(=O)N/N=C/c1ccc([N+](=O)[O-])o1 |  |  |  |  | 10 µM (active) |  | inactive | 13.5 µM (active) | 11.2 µM (active) | 11.2 µM (active) | inactive | 11.2 µM (active) | 8.91 µM (active) |  |  |  |  |  | 12.6 µM (active) |  |
| CCOC(CN1CCN(CC(C)C(=O)c2ccccc2)CC1)c1ccccc1 (stereo not drawn) | inactive |  |  | inactive |  | inactive | inactive |  | inactive |  | inactive | inactive |  |  | inactive | inactive |  | inactive | inactive |  |
| CN(C)CCN(Cc1ccccc1)c1ccccn1 | inactive |  |  |  |  | inactive | inactive |  | inactive |  | inactive |  |  | inactive | inactive | inactive |  | inactive | inactive |  |
| CSc1ccc2c(c1)N(CCC1CCCCN1C)c1ccccc1S2 (stereo not drawn) |  | 10.7 µM (active) | 10.7 µM (active) |  |  | 11.2 µM (active) |  | 10.7 µM (active) | inactive | 10 µM (active) |  |  | 11.2 µM (active) | 7.08 µM (active) | 8.91 µM (active) | 10 µM (active) |  |  | 12.6 µM (active) |  |
| COCCOC(=O)C1=C(C)NC(C)=C(C(=O)OC/C=C/c2ccccc2)C1c1cccc([N+](=O)[O-])c1 (stereo not drawn) |  | 13.5 µM (active) | 8.49 µM (active) |  | 12.6 µM (active) | 10 µM (active) | inactive |  | 11.2 µM (active) | 11.2 µM (active) | inactive | 8.91 µM (active) | 11.2 µM (active) |  | 8.91 µM (active) |  |  | inactive | 10 µM (active) | 9.53 µM (active) |
| CCCCN1CCCC[C@H]1C(=O)Nc1c(C)cccc1C | inactive | inactive | inactive | inactive | inactive | inactive | inactive |  | inactive | inactive | inactive | inactive | inactive | inactive | inactive | inactive | inactive | inactive | inactive |  |
| CC(=O)c1ccc2c(c1)N(CCCN(C)C)c1ccccc1S2 | inactive |  |  | inactive |  | inactive | inactive |  | inactive | inactive |  | inactive |  | inactive | inactive | inactive | inactive | inactive | inactive | inactive |
| CN1CCC[C@@H]1Cc1c[nH]c2ccc(CCS(=O)(=O)c3ccccc3)cc12 | inactive | 9.53 µM (active) | 7.57 µM (active) |  | 12.6 µM (active) |  | inactive |  | inactive | 7.08 µM (active) | inactive |  |  |  |  |  |  |  | inactive |  |
